Common to all, as to assay: DAPPL (digital affinity profiling via proximity ligation, sequencing); 10 mM Tris-HCl pH 7.5, 50 mM NaCl, 1 mM DTT, 4% glycerol, room temperature, 30 min; GST-TFs on glutathione beads, 16-mer random dsDNA library, 0.1% formaldehyde crosslink after washing; high values mean tight binding
The target of one assay is T1, FEV (Homo sapiens, UniProt Q99581 1-238).
T1 sequence: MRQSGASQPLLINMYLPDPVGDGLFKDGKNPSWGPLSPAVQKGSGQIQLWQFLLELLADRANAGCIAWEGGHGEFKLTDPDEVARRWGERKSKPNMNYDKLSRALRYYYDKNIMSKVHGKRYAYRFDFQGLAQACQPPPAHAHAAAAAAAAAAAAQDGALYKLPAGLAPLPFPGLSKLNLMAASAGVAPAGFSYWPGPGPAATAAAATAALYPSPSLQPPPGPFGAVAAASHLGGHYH
Particulars: protein: recombinant; tags: N-terminal GST; dsDNA, one strand shown. In a few lines:
(§1)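 Pools of DNA-barcoded human transcription factors, expressed in yeast as GST fusions on glutathione beads and combined with a tag-only sample, were incubated with 200 nmole of a 16-mer random double-stranded DNA library. Incubation took 30 min at room temperature in Tris/NaCl/DTT/glycerol buffer and was followed by washing, 0.1% formaldehyde crosslinking, proximity ligation (BsaI/T4 ligase, 1 h, 37 °C), PCR amplification and sequencing on an Illumina NextSeq500. Binding signal is the ratio of a hexamer's read frequency for a factor to its frequency for the tag-only sample.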

Another assay deals with ETV5 (Homo sapiens, UniProt P41161 1-510). Conditions: protein: recombinant; tags: N-terminal GST; dsDNA, one strand shown. The method, boiled down:
as §1

The next assay has as its target HSF1 (Homo sapiens, UniProt Q00613 1-529). Particulars: protein: recombinant; tags: N-terminal GST; chain copies: 3; dsDNA, one strand shown. The method, boiled down:
as §1

Another assay deals with T2, SPIC (Homo sapiens, UniProt Q8N5J4 1-248).
T2 sequence: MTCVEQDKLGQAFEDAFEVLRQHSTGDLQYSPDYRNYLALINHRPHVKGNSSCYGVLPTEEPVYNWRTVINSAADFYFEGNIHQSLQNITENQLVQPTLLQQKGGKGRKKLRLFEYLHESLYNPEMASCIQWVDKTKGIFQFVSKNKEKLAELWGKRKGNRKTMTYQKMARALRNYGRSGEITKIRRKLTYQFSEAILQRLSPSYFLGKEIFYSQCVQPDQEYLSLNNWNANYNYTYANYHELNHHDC
Conditions: protein: recombinant; tags: N-terminal GST; dsDNA, one strand shown. The method, boiled down: as §1

The target in the next assay is ELF4 (Homo sapiens, UniProt Q99607 1-663). Particulars: protein: recombinant; tags: N-terminal GST; dsDNA, one strand shown. In a few lines: as §1
Another assay has as its target T3, ELK4 (Homo sapiens, UniProt P28324-2 1-405).
T3 sequence: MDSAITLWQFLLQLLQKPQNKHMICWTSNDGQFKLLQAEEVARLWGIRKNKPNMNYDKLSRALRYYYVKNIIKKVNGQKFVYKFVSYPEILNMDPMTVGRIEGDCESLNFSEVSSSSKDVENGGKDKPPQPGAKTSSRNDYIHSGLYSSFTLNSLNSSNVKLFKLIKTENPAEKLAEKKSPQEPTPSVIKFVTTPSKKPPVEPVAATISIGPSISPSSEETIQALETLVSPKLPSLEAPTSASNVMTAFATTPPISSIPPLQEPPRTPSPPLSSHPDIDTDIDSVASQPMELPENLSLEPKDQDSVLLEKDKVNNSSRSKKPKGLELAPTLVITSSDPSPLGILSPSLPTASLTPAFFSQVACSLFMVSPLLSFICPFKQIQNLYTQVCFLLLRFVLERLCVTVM
Conditions: protein: recombinant; tags: N-terminal GST; dsDNA, one strand shown. In a few lines: as §1

A further assay has as its target T4, ETV2 (Homo sapiens, UniProt O00321 1-342).
T4 sequence: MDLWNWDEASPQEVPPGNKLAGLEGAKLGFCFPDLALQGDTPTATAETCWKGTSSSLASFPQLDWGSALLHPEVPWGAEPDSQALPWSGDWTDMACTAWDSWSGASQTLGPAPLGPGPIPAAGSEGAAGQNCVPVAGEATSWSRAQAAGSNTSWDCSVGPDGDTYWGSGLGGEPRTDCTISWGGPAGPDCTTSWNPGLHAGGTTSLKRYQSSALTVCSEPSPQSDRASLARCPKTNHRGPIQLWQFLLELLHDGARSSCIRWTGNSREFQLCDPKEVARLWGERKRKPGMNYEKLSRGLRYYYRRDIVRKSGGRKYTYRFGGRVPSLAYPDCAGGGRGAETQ
Particulars: protein: recombinant; tags: N-terminal GST; dsDNA, one strand shown. The method, boiled down:
as §1

The target of the next assay is T5, ELF3 (Homo sapiens, UniProt P78545 1-371).
T5 sequence: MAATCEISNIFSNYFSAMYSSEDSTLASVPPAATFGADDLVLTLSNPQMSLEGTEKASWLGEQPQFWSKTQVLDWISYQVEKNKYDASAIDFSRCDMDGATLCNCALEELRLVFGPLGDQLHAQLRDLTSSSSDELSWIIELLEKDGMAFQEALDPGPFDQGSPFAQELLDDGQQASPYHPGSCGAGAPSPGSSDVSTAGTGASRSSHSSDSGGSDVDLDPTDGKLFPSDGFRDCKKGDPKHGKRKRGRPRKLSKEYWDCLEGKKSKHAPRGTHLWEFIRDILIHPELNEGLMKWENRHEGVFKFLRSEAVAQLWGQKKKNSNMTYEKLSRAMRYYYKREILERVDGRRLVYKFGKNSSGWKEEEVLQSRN
Conditions: protein: recombinant; tags: N-terminal GST; dsDNA, one strand shown. In a few lines: as §1

The target of a further assay is CRX (Homo sapiens, UniProt O43186 1-299). Particulars: protein: recombinant; tags: N-terminal GST; dsDNA, one strand shown. The method, boiled down: as §1
The target of another assay is ETV1 (Homo sapiens, UniProt P50549 1-477). Particulars: protein: recombinant; tags: N-terminal GST; dsDNA, one strand shown. In a few lines:
as §1

The next assay concerns the target T6, ERF (Homo sapiens, UniProt P50548 1-548).
T6 sequence: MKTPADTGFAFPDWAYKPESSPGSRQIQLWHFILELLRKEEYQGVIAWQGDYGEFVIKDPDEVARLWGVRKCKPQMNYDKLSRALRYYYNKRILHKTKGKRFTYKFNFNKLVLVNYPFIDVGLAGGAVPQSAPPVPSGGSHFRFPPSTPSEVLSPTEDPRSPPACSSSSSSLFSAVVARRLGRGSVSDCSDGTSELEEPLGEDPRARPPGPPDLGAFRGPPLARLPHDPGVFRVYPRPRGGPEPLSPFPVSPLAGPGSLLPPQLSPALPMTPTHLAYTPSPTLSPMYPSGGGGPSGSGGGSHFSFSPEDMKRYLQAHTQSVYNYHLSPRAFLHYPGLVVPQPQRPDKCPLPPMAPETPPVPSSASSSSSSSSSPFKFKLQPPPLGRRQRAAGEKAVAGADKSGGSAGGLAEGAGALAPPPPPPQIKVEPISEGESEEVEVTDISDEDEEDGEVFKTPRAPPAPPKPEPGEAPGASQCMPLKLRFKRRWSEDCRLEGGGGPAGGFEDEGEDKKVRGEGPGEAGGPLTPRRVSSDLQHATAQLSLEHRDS
Conditions: protein: recombinant; tags: N-terminal GST; dsDNA, one strand shown. In a few lines: as §1

Another assay deals with T7, ETV3L (Homo sapiens, UniProt Q6ZN32 1-361).
T7 sequence: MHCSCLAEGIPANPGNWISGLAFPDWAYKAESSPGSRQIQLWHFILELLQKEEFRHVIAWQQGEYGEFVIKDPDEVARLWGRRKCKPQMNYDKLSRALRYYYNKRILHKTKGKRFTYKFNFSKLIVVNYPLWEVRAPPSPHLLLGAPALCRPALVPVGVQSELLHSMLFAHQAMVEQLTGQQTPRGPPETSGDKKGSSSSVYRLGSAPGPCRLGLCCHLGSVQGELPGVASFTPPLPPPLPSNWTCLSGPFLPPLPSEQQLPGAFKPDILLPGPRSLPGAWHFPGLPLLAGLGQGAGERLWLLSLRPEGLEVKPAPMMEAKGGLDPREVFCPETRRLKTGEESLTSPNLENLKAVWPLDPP
Particulars: protein: recombinant; tags: N-terminal GST; dsDNA, one strand shown. The method, boiled down:
as §1

The target in the next assay is T8, ETS2 (Homo sapiens, UniProt P15036 1-469).
T8 sequence: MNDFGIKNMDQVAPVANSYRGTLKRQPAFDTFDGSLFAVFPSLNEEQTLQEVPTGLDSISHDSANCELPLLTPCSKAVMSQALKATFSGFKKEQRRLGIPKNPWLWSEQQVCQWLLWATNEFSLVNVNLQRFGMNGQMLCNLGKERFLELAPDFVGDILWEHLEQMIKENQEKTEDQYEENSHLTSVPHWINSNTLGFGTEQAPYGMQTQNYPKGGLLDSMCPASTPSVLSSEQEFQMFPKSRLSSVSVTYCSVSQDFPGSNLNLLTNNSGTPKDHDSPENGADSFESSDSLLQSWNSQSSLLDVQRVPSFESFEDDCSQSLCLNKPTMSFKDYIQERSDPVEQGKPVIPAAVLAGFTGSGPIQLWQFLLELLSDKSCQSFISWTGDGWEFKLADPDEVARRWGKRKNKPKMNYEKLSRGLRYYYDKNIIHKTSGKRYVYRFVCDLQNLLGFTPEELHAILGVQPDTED
Particulars: protein: recombinant; tags: N-terminal GST; dsDNA, one strand shown. In a few lines:
as §1

The next assay addresses T9, SPDEF (Homo sapiens, UniProt O95238 1-335).
T9 sequence: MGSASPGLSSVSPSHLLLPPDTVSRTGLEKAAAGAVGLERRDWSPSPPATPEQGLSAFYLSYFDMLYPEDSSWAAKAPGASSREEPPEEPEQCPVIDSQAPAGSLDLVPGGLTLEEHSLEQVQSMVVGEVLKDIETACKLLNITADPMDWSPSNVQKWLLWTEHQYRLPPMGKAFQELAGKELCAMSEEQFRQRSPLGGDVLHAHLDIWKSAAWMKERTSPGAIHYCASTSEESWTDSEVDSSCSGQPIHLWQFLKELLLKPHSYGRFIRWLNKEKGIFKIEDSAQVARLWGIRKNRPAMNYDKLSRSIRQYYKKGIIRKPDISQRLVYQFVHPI
Particulars: protein: recombinant; tags: N-terminal GST; dsDNA, one strand shown. The method, boiled down:
as §1

The next assay concerns the target T10, ETV7 (Homo sapiens, UniProt Q9Y603 1-341).
T10 sequence: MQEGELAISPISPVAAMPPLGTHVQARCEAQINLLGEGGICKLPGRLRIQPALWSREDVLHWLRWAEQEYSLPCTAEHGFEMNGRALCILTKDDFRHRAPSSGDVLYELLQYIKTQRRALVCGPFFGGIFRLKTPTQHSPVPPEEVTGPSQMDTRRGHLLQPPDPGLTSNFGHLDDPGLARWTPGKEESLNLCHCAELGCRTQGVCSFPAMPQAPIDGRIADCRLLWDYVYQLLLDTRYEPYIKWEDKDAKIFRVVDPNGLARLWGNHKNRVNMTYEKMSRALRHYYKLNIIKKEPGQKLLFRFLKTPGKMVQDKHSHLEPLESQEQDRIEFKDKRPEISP
Conditions: protein: recombinant; tags: N-terminal GST; dsDNA, one strand shown. The method, boiled down:
as §1

A further assay addresses T11, ELF5 (Homo sapiens, UniProt Q9UKW6-2 1-255).
T11 sequence: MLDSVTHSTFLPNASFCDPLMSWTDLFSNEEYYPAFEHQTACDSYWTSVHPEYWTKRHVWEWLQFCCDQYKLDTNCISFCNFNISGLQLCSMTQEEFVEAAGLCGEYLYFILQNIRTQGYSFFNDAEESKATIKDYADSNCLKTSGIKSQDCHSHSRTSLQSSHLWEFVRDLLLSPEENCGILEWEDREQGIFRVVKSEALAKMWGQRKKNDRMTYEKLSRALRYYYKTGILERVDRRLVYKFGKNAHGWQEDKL
Conditions: protein: recombinant; tags: N-terminal GST; dsDNA, one strand shown. The method, boiled down: as §1

For the next assay, the target named is T12, ETV3 (Homo sapiens, UniProt P41162-2 1-143).
T12 sequence: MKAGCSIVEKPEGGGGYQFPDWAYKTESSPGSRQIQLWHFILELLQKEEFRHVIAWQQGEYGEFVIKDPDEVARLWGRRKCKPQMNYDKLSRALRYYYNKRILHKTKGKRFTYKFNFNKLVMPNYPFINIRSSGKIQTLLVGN
Particulars: protein: recombinant; tags: N-terminal GST; dsDNA, one strand shown. In a few lines: as §1

The target in the next assay is ETV6 (Homo sapiens, UniProt P41212 1-452). Particulars: protein: recombinant; tags: N-terminal GST; dsDNA, one strand shown. In a few lines:
as §1

Sequence of ETV5 (P41161 whole entry): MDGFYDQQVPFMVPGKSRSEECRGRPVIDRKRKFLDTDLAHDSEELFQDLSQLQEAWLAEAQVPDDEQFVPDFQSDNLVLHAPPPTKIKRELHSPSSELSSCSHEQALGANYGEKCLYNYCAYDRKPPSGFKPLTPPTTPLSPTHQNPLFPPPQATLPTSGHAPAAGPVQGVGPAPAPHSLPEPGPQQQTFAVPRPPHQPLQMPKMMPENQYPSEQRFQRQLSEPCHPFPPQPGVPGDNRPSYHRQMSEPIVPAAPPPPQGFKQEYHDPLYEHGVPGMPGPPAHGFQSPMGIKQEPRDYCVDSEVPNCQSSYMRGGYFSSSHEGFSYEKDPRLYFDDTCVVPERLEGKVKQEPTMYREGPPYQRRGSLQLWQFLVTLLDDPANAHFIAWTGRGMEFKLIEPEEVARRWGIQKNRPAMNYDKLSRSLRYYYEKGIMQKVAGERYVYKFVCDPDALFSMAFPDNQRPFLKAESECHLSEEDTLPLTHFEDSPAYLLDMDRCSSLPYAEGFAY
Sequence of ETV6 (P41212 whole entry): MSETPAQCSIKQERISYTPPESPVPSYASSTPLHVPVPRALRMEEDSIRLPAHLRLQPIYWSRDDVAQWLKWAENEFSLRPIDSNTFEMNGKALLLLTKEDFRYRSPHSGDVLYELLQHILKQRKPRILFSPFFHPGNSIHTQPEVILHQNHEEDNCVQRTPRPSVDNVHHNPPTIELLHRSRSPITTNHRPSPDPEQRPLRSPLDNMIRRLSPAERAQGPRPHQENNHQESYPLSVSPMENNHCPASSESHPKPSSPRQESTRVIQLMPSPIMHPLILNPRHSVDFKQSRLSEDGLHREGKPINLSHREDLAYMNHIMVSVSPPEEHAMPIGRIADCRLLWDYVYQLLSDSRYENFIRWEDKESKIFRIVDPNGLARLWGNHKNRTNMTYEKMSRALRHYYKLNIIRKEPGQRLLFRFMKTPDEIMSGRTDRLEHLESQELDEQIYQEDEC
Sequence of HSF1 (Q00613 whole entry): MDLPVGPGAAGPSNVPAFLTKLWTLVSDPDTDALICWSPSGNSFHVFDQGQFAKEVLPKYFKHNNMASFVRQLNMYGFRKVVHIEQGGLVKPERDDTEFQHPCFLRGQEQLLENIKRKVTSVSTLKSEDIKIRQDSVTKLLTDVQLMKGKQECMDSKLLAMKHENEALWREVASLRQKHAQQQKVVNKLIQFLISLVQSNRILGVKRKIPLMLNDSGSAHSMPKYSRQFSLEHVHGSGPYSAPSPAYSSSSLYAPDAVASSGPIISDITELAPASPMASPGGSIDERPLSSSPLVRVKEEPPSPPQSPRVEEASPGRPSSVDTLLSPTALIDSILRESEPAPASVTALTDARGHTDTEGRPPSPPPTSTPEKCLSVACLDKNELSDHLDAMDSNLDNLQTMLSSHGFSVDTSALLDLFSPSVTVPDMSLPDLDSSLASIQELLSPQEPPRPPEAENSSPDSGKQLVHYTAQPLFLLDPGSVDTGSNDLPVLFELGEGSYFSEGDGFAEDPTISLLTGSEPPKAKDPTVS
Sequence of ETV1 (P50549 whole entry): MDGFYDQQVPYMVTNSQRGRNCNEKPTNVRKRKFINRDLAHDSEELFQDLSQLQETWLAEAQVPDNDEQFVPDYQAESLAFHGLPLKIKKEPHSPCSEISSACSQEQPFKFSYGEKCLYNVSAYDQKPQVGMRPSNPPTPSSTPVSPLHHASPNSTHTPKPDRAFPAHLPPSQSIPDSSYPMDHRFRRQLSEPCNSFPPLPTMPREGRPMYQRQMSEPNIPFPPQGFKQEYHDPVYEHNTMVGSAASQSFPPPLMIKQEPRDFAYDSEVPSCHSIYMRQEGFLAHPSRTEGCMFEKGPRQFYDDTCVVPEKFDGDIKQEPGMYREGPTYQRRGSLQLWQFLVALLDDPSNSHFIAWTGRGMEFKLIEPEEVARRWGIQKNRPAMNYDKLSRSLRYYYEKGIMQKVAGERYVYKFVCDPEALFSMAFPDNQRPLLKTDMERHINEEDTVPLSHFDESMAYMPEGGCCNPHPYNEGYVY
Sequence of CRX (O43186 whole entry): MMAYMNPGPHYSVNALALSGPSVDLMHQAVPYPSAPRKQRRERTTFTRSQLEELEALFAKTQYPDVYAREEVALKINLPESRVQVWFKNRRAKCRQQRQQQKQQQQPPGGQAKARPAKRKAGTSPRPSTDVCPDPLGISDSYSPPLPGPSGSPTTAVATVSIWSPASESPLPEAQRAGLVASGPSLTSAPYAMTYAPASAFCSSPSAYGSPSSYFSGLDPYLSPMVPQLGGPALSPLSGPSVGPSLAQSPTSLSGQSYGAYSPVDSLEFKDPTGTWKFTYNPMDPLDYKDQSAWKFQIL
Sequence of ELF4 (Q99607 whole entry): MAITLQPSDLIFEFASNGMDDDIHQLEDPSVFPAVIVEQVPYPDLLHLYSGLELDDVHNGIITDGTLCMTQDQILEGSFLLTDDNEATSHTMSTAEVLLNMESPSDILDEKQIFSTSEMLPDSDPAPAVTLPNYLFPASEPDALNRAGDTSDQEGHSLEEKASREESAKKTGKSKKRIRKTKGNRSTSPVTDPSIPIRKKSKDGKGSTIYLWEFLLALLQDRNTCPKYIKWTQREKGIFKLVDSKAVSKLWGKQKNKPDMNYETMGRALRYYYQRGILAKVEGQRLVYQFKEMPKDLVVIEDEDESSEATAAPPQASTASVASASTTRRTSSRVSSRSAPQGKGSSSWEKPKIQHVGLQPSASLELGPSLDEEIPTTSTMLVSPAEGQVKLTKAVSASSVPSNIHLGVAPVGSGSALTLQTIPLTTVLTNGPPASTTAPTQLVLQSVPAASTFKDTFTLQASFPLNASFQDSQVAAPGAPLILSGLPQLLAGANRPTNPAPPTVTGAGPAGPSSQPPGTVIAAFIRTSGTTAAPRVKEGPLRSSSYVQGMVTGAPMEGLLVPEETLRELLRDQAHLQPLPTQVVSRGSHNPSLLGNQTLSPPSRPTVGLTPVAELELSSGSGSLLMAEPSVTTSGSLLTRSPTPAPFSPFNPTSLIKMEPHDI

In the case of GTTTCT, the binding signal with FEV is 1.16 fold enrichment (6-mer frequency, TF over GST control); in the assay with ETV5 it was 1.24 fold enrichment (6-mer frequency, TF over GST control); in the assay with HSF1, 1.84 fold enrichment (6-mer frequency, TF over GST control); with SPIC, 1.28 fold enrichment (6-mer frequency, TF over GST control); with ELF4, 1.28 fold enrichment (6-mer frequency, TF over GST control); with ELK4, 1.15 fold enrichment (6-mer frequency, TF over GST control). Moreover, the binding signal is 1.25 fold enrichment (6-mer frequency, TF over GST control) with ETV2; 1.2 fold enrichment (6-mer frequency, TF over GST control) with ELF3; 1.15 fold enrichment (6-mer frequency, TF over GST control) with CRX; 1.33 fold enrichment (6-mer frequency, TF over GST control) in the assay with ETV1; 1.24 fold enrichment (6-mer frequency, TF over GST control) with ERF; 1.33 fold enrichment (6-mer frequency, TF over GST control) with ETV3L. Moreover, the binding signal in the assay with ETS2 is 1.28 fold enrichment (6-mer frequency, TF over GST control); with SPDEF, 1.21 fold enrichment (6-mer frequency, TF over GST control); with ETV7 it was 1.38 fold enrichment (6-mer frequency, TF over GST control); with ELF5, 1.31 fold enrichment (6-mer frequency, TF over GST control); with ETV3 it was 1.24 fold enrichment (6-mer frequency, TF over GST control); with ETV6, 1.28 fold enrichment (6-mer frequency, TF over GST control).

(Values after PMC7862700, “An all-to-all approach to the identification of sequence-specific readers for epigenetic DNA modifications on cytosine”.)
